Measured values taken from PubChem BioAssay (NCI).
Compounds without any hit were thinned out: in the full panel of roughly 79,000, 15% have a hit. Unmarked numbers belong to inactive results. Rule as the data show it: active = growth inhibition above about 70%; inactive = the rest.

assay: NCI Yeast Anticancer Drug Screen. Data for the sgs1 mgt1 strain (AID 161);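 also: 0% = growth of cultures given vehicle only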; conditions: S. cerevisiae sgs1 mgt1 strain, at 5.0 µM (retest, dose inferred, filed as 0.5), hits give high values
How it was run: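 Test agents were incubated with a DNA-repair-mutant yeast strain. Growth was then read and compared against vehicle-treated controls.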

Row | SMILES | growth inhibition [%]
1 | CC(/C=N/NS(=O)(=O)c1ccc(C)cc1)=C(c1ccccc1)c1ccccc1 | -79
2 | CCOC(=O)Cc1cc(=O)oc2c(CN3CCN(c4ccc(C)cc4)CC3)c(O)ccc12 | -1
3 | Clc1ccc(/C=N\Nc2c3ccccc3nc3ccccc23)cc1Cl | 1
4 | CNC(=O)c1cc(NC(=O)c2ccc(C(=O)Nc3cc(C(=O)NC)cc(C4=NCCN4)c3)cc2)cc(C2=NCCN2)c1 | -6
5 | O=P1(O)c2ccccc2CS(=O)(=O)Cc2ccccc21 | 26
6 | CC1=C(C(=O)NCc2ccccc2)C(c2ccccc2[N+](=O)[O-])C(C(=O)NCc2ccccc2)=C(C)N1 | -2
7 | Oc1ccc(C2CCCCC2)cc1 | -10
8 | CCN(CC)CCOc1cccc2c1C(=O)c1c(O)cccc1C2=O | 4
9 | CCN(CC)C1Oc2cc3c(cc2C(c2ccc(OC)cc2)C1C)OCO3 (stereo unspecified) | -48
10 | COc1ccc(C2C3CCCC(C(c4ccc(OC)cc4)N2C)C32NC(=O)NC2=O)cc1 (stereo unspecified) | 23
11 | Clc1ccc(SSc2ccc(Cl)cn2)nc1 | 17
12 | CN=c1sc2c(n1C)C(=O)c1ccccc1C2=O | 31
13 | O=C(Nc1cccc(Cl)c1)OCCOC(=O)Nc1cccc(Cl)c1 | 22
14 | O=[N+]([O-])c1ccc2c(c1)Cc1cc(Cl)ccc1-2 | 1
15 | Cc1c(-c2ccccc2)ccnc1/C=N/NC(=S)NCCc1ccccc1 | 52
16 | O=C(O)CCC(=O)NCCNC(=O)CC(=O)O | -57
